According to paper PMC5540273 (PLoS ONE, 2017):
Several values for one entry are separate records, joined by “and”; a condition that tells them apart may be missing. Identical values can stand only once. Like-named read-outs stand apart in the source and are kept apart here.

Legend:
ERN1 = conditions: concentration: 1 μM, replicates: in singlicate, n = 1
FAK = system: T1, FAK; conditions: concentration: 1 μM, replicates: in singlicate; n = 1
T1 construct: gene PTK2

FER = conditions: concentration: 1 μM, replicates: in singlicate, n = 1
FES = conditions: concentration: 1 μM, replicates: in singlicate, n = 1
FGFR1 = conditions: concentration: 1 μM, replicates: in singlicate, n = 1
FGFR2 = conditions: concentration: 1 μM, replicates: in singlicate; n = 1
FGFR3 = conditions: concentration: 1 μM, replicates: in singlicate, n = 1
FGFR4 = conditions: concentration: 1 μM, replicates: in singlicate, n = 1
FGR = conditions: concentration: 1 μM, replicates: in singlicate, n = 1
FLT1 = conditions: concentration: 1 μM, replicates: in singlicate, n = 1
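Note: KINOMEscan kinase panel screen.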

| Compound | %Inh (ERN1) [%] | %Inh (FAK) [%] | %Inh (FER) [%] | %Inh (FES) [%] | %Inh (FGFR1) [%] | %Inh (FGFR2) [%] | %Inh (FGFR3) [%] | %Inh (FGFR4) [%] | %Inh (FGR) [%] | %Inh (FLT1) [%] | %Inh (ERN1; 1 µM) | %Inh (FER; 1 µM) | %Inh (FES; 1 µM) | %Inh (FGFR1; 1 µM) | %Inh (FGFR3; 1 µM) | %Inh (FGFR4; 1 µM) | %Inh (FGR; 1 µM) | %Inh (FLT1; 1 µM) |
| --- | --- | --- | --- | --- | --- | --- | --- | --- | --- | --- | --- | --- | --- | --- | --- | --- | --- | --- |
| CC(C)Oc1ccc2c(-c3ccnc(Nc4ccc(N5CCN(C)CC5)cc4)n3)cnn2n1 [GW696155] | 62 | 0 | 22 | 15 | 15 | 1 | 12 | 0 | 57 | 59 | – | – | – | – | – | – | – | – |
| Cc1cccc(-c2nc(Nc3ccc4ncsc4c3)c3ccccc3n2)n1 [GW867588] | 38 | 3 | 0 | 13 | 0 | 0 | 0 | 0 | 17 | 0 | – | – | – | – | – | – | – | – |
| CSc1ccc(-c2cc3ncnc(SCC(=O)O)c3s2)cc1 | 0 | 0 | 10 | 9 | 5 | 0 | 0 | 0 | 23 | 2 | – | – | – | – | – | – | – | – |
| O=C(c1ccc(-c2cc(-c3c[nH]nc3-c3ccccn3)ccn2)cc1)N1CCOCC1 [GW812171] | 54 | 0 | 0 | 0 | 4 | 0 | 0 | 0 | 0 | 0 | – | – | – | – | – | – | – | – |
| NCC(NC(=O)c1cc(-c2cn[nH]c2)c(-c2ccnc3[nH]ccc23)s1)c1ccccc1.O=C(O)C(F)(F)F.O=C(O)C(F)(F)F (stereo not drawn) [GSK1325775] | 29 | 57 | 0 | 0 | 20 | 0 | 0 | 0 | 0 | 0 | – | – | – | – | – | – | – | – |
| N#Cc1ccc(-c2cc(-c3c[nH]nc3-c3ccccn3)ccn2)cc1 [GW693028] | 0 | 0 | 7 | 4 | 0 | 0 | 0 | 12 | 21 | 0 | – | – | – | – | – | – | – | – |
| Cl.Oc1cccc(Nc2ccnc3cc(-c4ccncc4)ccc23)c1 [GW494601] | 21 | 0 | 23 | 0 | 59 | 0 | 12 | 12 | 98.1 | 94.4 | – | – | – | – | – | – | – | – |
| Nc1nc(-c2ccc3c(N)n[nH]c3c2)cc(N2CCCC2)n1 [GSK2227430] | 0 | 0 | 0 | 1 | 0 | 38 | 0 | 0 | 20 | 14 | – | – | – | – | – | – | – | – |
| NS(=O)(=O)CCc1cccc(Nc2nccc(-c3c(-c4cccc(NC(=O)c5c(F)cccc5F)c4)nn4ccccc34)n2)c1 [GSK336735] | 21 | 4 | 73 | 22 | 44 | 46 | 36 | 0 | 98.8 | 99.3 | – | – | – | – | – | – | – | – |
| O=C(NCCCN1CCOCC1)c1cccc(Nc2nccc(Nc3ccc(Oc4ccccc4)cc3)n2)c1 [GW663929] | 21 | 0 | 19 | 16 | 0 | 0 | 30 | 54 | 93.4 | 30 | – | – | – | – | – | – | – | – |
| c1ccc(-c2cc(-c3c[nH]nc3-c3ccccn3)ccn2)cc1 [GW576604] | 0 | 6 | 13 | 0 | 0 | 0 | 0 | 67 | 9 | 46 | – | – | – | – | – | – | – | – |
| COc1ccc(CNC(=O)NC2CCN(c3ccnc(Nc4ccc(OC)cc4)n3)C2)cc1 (stereo not drawn) [GSK1379727] | 0 | 0 | 8 | 1 | 0 | 7 | 18 | 0 | 26 | 5 | – | – | – | – | – | – | – | – |
| COc1cc(Nc2nccc(N3CCC(NC(=O)c4cccc(NC(C)=O)c4)C3)n2)cc(OC)c1OC (stereo not drawn) [GSK1379754] | 22 | 0 | 6 | 11 | 21 | 21 | 25 | 6 | 27 | 44 | – | – | – | – | – | – | – | – |
| Fc1ccc(-c2ncn(CCCN3CCOCC3)c2-c2cccnc2)cc1 [SB-211743] | 18 | 0 | 21 | 0 | 0 | 0 | 2 | 0 | 0 | 8 | – | – | – | – | – | – | – | – |
| COc1cc2ncn(-c3cc(OCc4sccc4Cl)c(C(N)=O)s3)c2cc1OC [GSK448459] | 0 | 0 | 10 | 0 | 0 | 15 | 13 | 0 | 9 | 15 | – | – | – | – | – | – | – | – |
| COc1cc2c(cc1OCCN1CCN(C)CC1)ncc1c3ccc(C#N)cc3[nH]c21 | 0 | 27 | 3 | 0 | 0 | 7 | 0 | 22 | 0 | 14 | – | – | – | – | – | – | – | – |
| [2H]C([2H])(c1cccc(C(F)(F)F)c1C)n1ccn2c(=O)nc(N3CCOCC3)cc12 [GSK2336394] | 0 | 0 | 33 | 0 | 7 | 16 | 14 | 5 | 12 | 22 | – | – | – | – | – | – | – | – |
| Cl.Nc1ncnc2occ(-c3ccc(NC(=O)Nc4cc(C(F)(F)F)ccc4F)cc3)c12 [SB-707548] | 25 | 93.7 | 31 | 6 | 74 | 77 | 63 | 71 | 41 | 99.5 | – | – | – | – | – | – | – | – |
| Cc1cn2c(=O)cc(N3CCOCC3)nc2n1Cc1cccc(Cl)c1Cl [GSK2334006] | 0 | 0 | 33 | 8 | 1 | 26 | 18 | 1 | 51 | 34 | – | – | – | – | – | – | – | – |
| CCn1cnc2c(N)ncnc21 [GW345098] | 25 | 7 | 0 | 14 | 0 | 7 | 0 | 0 | 12 | 9 | – | – | – | – | – | – | – | – |
| O=C(NCCNc1ccnc(Nc2ccc(F)cc2)n1)Nc1ccccc1F [GSK1379880] | 11 | 0 | 11 | 0 | 0 | 0 | 0 | 11 | 3 | 4 | – | – | – | – | – | – | – | – |
| O=c1cc(N2CCOCC2)nc2n(Cc3cccc4ccccc34)ccn12 [GSK2333389] | 10 | 1 | 1 | 0 | 4 | 0 | 7 | 0 | 9 | 30 | – | – | – | – | – | – | – | – |
| NS(=O)(=O)c1cccc(-c2ccc3ncc(N4CCOCC4)nc3c2)c1 [GSK1535721] | 2 | 0 | 3 | 6 | 0 | 0 | 22 | 15 | 27 | 13 | – | – | – | – | – | – | – | – |
| Cc1nnc(-c2ccc3occ(-c4ccc(C(C)O)cc4)c3c2)o1 (stereo not drawn) | 0 | 0 | 0 | 17 | 0 | 16 | 22 | 19 | 11 | 16 | – | – | – | – | – | – | – | – |
| Cc1ccc(C(=O)NCC(N)=O)cc1-n1c(C)cc(OCc2ccc(F)cc2F)c(Br)c1=O | 0 | 7 | 6 | 23 | 51 | 32 | 21 | 19 | 25 | 0 | – | – | – | – | – | – | – | – |
| NS(=O)(=O)c1cccc(-c2ccc3nccc(-c4cccc(S(N)(=O)=O)c4)c3c2)c1 [GW867253] | 39 | 0 | 0 | 0 | 11 | 0 | 0 | 0 | 0 | 0 | – | – | – | – | – | – | – | – |
| CC(C)(CN)c1nc(-c2ccc(Cl)c(O)c2)c(-c2ccncc2)[nH]1.O=C(O)C(F)(F)F [SB-477794] | – | 0 | – | – | – | 0 | – | – | – | – | 1% and 22% | 12% and 31% | 0% and 22% | 24% and 54% | 8% and 33% | 18% and 0% | 95.3% and 94.8% | 82% and 80% |
| Cc1c2ccc(N(C)c3ccnc(Nc4cccc(S(N)(=O)=O)c4)n3)cc2nn1Cc1ccccc1.Cl.Cl [GW787226] | 0 | 0 | 63 | 36 | 65 | 85 | 59 | 19 | 57 | 98.9 | – | – | – | – | – | – | – | – |
| Cc1cccc(-c2nc(-c3ccc(S(C)(=O)=O)cc3)sc2-c2ccncc2)c1 | 0 | 4 | 14 | 37 | 26 | 1 | 0 | 0 | 45 | 0 | – | – | – | – | – | – | – | – |
| O=c1cc(N2CCOCC2)nc2n(Cc3cccc(C(F)(F)F)c3)ccn12 [GSK2297543] | 6 | 0 | 34 | 0 | 11 | 0 | 19 | 1 | 17 | 17 | – | – | – | – | – | – | – | – |
